Experimental data from ChEMBL document CHEMBL3988442, “University of Dundee, Small-Polar-MMV Screening Library” (2021).

Each compound was assayed against T1, Aspartate--tRNA(Asp/Asn) ligase (Mycobacterium tuberculosis (strain ATCC 25618 / H37Rv)) (UniProt P9WFW3) (assay: Assay for Asp RNA synthetase-1 from Mycobacterium tuberculosis). Settings: 30 µM.
T1 sequence (whole entry): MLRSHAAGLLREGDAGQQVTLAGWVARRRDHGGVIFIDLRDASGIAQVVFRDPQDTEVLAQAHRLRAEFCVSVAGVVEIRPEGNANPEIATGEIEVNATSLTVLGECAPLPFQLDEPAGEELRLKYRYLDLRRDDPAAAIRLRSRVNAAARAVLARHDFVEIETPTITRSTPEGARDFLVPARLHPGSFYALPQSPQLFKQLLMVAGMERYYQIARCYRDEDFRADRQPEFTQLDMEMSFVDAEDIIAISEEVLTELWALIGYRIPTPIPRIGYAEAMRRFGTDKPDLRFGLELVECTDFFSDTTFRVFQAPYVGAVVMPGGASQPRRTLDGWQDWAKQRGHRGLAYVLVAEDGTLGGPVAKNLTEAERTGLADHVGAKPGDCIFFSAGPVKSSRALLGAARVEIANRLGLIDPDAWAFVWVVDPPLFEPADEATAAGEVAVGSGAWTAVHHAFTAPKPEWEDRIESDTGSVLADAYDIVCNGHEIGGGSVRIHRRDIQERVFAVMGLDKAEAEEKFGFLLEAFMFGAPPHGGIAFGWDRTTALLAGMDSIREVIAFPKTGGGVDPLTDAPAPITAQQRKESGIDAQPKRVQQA
Type: functional
Set-up: scale not given: in the data most compounds retested in dose-response had high values

| Compound | Percent Effect [%] |
| --- | --- |
| Cn1ccc(CN2CCC(CCc3ccc(O)cc3)CC2)cc1=O | -1.67 |
| O=C(COCc1nc(-c2ccncc2)no1)N1CCCCCC1 | 10.6 |
| CN(C)C(=O)CS(=O)(=O)Cc1cc(Cl)c2c(c1)OCO2 | 0.927 |
| Cn1nccc1C1CCN(Cc2csc(-c3ncccn3)n2)CC1 | 5.92 |
| O=C(c1cccn2ccnc12)N1CCCN(c2cccnn2)CC1 | 2.1 |
| O=C1COc2cc(C(=O)NS(=O)(=O)c3ccccc3F)ccc2N1 | -0.702 |
| Cn1ccc(NC(=O)Cc2cccc(F)c2)n1 | 3.36 |
| O=C(c1ccnnc1)N1C[C@H]2CCC[C@@]2(COCC2CCOCC2)C1 | 3.07 |
| Cn1cc(CN2C[C@@H]3COC[C@]3(C(=O)NCc3ccccn3)C2)cn1 | 3.06 |
| Cc1ccc(S(=O)(=O)N2C[C@H]3C[C@H](NC(=O)c4ccnn4C)[C@H]3C2)cc1 | 0.283 |
| O=C1[C@H]2CC[C@H](CN(Cc3ccccc3OC(F)F)C2)N1CC1CC1 | 4.85 |
| CC(C1CC1)N(C)C(=O)c1cnc(-c2ccc3c(c2)OCO3)s1 (stereo not given) | 3.36 |
| O=S(=O)(CCCN1CCCC1Cn1cccn1)c1ccccc1 (stereo not given) | -2.01 |
| Cc1ccc(C(=O)N2CCC(Oc3ccc(F)cc3F)CC2)c(=O)[nH]1 | -4.97 |
| c1cnnc(N2CCCC2CNCc2cc[nH]n2)c1 (stereo not given) | -3.63 |
| CC(C)CN1Cc2c(C(=O)N(C)C)ncn2-c2ccccc2S1(=O)=O | -2.86 |
| O=C(CSC1=NS(=O)(=O)c2cc(F)ccc2N1)c1ccc(Cl)cc1 | 5.12 |
| O=C(c1ccco1)N1CCOCC2(C1)CN(c1ccccc1)C(=O)CO2 (stereo not given) | 8.44 |
| Oc1nc(N2CCOCC2)nc2c1CCN(Cc1cccnc1)CC2 | 0.849 |
| COc1cc(C)nc(N2CCN(C(=O)CCn3cc(C)cn3)CC2)n1 | -3.63 |

| Compound | Percent Effect [%] |
| --- | --- |
| O=C(c1cscn1)N1C[C@H]2CCCC(OCc3cccnc3)[C@H]2C1 (stereo not given in full) | 6.49 |
| Cc1nc(C)n(C2CCCN(C(=O)Cc3cccnc3)C2)n1 (stereo not given) | -4.24 |
| COc1cc(C)sc1C(=O)N1CCC(Nc2cccnc2)CC1 | -3.37 |
| COCCOc1ccc(NC(=O)C2CCC2)cn1 | -1.46 |
| CCCn1nc2c(cc1=O)CN(CCCS(N)(=O)=O)CC2 | 18.8 |
| CC(C)C(C(=O)N1CCC(N(C)c2cccnn2)CC1)n1cncn1 (stereo not given) | -3.21 |
| Cc1ncsc1CN1CC[C@H]2C(=O)N(c3ccccc3)CCO[C@H]2C1 | -1.84 |
| Cc1cc(C2CCCN(CCc3ccccn3)C2)n[nH]1 (stereo not given) | -5.34 |
| COCC1CN(C(=O)CNC(C)=O)Cc2ncnn2C1 (stereo not given) | 0.773 |
| Cc1cc(CN2CC[C@H]3C[C@H](C(=O)N4CCC(C)CC4)O[C@H]3C2)no1 | 1.91 |
| Cc1cc(C)c(CNC(=O)N2CCCC2c2ccccc2)c(=O)[nH]1 (stereo not given) | -3.97 |
| Cc1cnn(CC2CN(c3ncnc4ccsc34)CCO2)c1 (stereo not given) | -1.51 |
| CCn1nc2c(cc1=O)CN(Cc1nc(-c3ccsc3)no1)CC2 | 5.03 |
| CN(C)CCO[C@H]1CN(Cc2cccc(C#N)c2)[C@@H]2COC[C@H]12 | 1.95 |
| O=C1CCSCC(C(=O)N2CCN(C3CCCCC3)CC2)N1 (stereo not given) | -4.14 |
| CN(CCCOc1ccccc1)C(=O)CN1CCc2cncnc2C1 | 5.73 |
| Cc1ccn(-c2ccc(C(=O)N3CCCC(n4ccnc4)C3)cc2)n1 (stereo not given) | 3.8 |
| COc1ccc(CCN2CCN(C(=O)c3scnc3C)CC2)cc1 | 0.928 |
| COC(=O)C(c1cc(F)ccc1F)N(C)C(=O)c1cccnc1O (stereo not given) | -4.32 |
| Cc1ccc(C)c(-n2ccc3nc(N4CCCC4)ncc3c2=O)c1 | -4.04 |
